Where “and” joins values, the source holds several entries; their conditions need not be identical. Equal values may be shown once. Records with an inconclusive call do not appear. Some structures have more than one record in an assay (separate samples or runs), and their calls can disagree. Calls of active or inactive are those of the source. How the source made its calls: active means hit-call score of the fitted dose curve at least 0.9, where 1 is the maximum; inconclusive means response in the unintended direction; inactive means score below 0.9.

Bile acid receptor (Homo sapiens), sequence (Q96RI1 whole entry, looked up): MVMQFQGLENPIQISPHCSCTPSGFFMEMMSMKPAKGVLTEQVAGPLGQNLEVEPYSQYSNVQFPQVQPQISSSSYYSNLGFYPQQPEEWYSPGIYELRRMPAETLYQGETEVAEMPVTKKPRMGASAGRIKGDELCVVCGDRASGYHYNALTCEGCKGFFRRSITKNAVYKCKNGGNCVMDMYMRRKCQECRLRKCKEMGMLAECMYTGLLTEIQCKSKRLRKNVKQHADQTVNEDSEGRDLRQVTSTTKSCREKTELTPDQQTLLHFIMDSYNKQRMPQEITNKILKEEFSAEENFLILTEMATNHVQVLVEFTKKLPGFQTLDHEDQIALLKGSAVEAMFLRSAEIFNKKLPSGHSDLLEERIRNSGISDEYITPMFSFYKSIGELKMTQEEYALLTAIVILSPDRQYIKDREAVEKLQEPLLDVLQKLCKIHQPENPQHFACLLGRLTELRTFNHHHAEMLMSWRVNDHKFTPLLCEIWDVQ

For the first experiment, the target named is Bile acid receptor (Homo sapiens) (UniProt Q96RI1). The experiment in a line: NVS_NR_hFXR_Agonist: NovaScreen (NVS) Nuclear Receptor Binding Assay for human Farnesoid X Receptor Agonism (FXR) (AID 2283347). In short, it runs like this:
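Agonist-mode FXR assay read by time-resolved FRET 1 h after compound addition, using isolated human receptor protein without cells. Duplicate 25 uM single-point primary screen, concentration series for confirmed actives; DMSO as baseline.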
In the case of `C=CCC1=C(C)C(OC(=O)C2C(C=C(C)C)C2(C)C)CC1=O` (stereo not drawn), the outcome was inactive.

In the case of `COC(=O)c1ccccc1C(=O)OC`, the compound was called inactive.

Consider `N#Cc1nn(-c2c(Cl)cc(C(F)(F)F)cc2Cl)c(N)c1S(=O)C(F)(F)F` (stereo not drawn), for which the compound was called inactive.

As to `COP(=S)(OC)Oc1nc(Cl)c(Cl)cc1Cl`, the compound was classed as inactive.

Regarding `CCc1nn(C)c(C(=O)NCc2ccc(C(C)(C)C)cc2)c1Cl`, the compound was classed as inactive.

In the next experiment the target is Estrogen receptor (Homo sapiens) (UniProt P03372). The experiment in a line: NVS_NR_hER: NovaScreen (NVS) Nuclear Receptor Binding Assay for human Estrogen Receptor (ER) (AID 2283348). In short, it runs like this: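 MCF7-derived receptor extract, radiolabelled ligand, competitive displacement. Read: scintillation counts at 18 h. DMSO = negative control/baseline. Primary 25 uM duplicate; follow-up concentration–response.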
Estrogen receptor (Homo sapiens), sequence (P03372 whole entry, looked up, the tested form may be a part): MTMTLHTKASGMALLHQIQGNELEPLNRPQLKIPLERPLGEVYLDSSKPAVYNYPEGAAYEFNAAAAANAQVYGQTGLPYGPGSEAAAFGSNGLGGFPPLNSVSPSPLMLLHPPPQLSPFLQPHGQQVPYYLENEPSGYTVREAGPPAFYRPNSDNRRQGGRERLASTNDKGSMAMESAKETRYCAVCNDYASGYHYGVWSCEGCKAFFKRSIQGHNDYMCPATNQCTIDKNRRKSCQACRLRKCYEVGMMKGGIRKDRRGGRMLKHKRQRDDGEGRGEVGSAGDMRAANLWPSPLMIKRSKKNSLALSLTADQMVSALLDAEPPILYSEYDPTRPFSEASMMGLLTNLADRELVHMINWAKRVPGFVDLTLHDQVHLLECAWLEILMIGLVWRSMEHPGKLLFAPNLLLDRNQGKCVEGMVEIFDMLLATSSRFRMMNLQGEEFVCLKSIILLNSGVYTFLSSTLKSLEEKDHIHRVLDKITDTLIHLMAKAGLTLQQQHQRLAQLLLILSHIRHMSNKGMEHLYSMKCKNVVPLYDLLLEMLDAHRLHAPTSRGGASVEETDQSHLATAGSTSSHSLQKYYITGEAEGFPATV
On to `CCCN(CCC)c1c([N+](=O)[O-])cc(S(N)(=O)=O)cc1[N+](=O)[O-]`, for which the outcome was inactive.

Take `C=CC1(C)OC(=O)N(c2cc(Cl)cc(Cl)c2)C1=O` (stereo not drawn): the compound was called inactive.

For the compound `C=CCC1=C(C)C(OC(=O)C2C(C=C(C)C)C2(C)C)CC1=O` (stereo not drawn), the outcome was inactive.

With `OC(c1ccc(Cl)cc1)(c1cncnc1)c1ccccc1Cl` (stereo not drawn), the compound was called inactive.

On to `CC(Oc1ccc(Cl)cc1Cl)C(=O)O` (stereo not drawn), for which the call was inactive.

Turning to `CON(C)C(=O)Nc1ccc(Cl)c(Cl)c1`, the result was inactive.

Take `CCCCNC(=O)OCC#CI`: the outcome was inactive.

Turning to `CCCCC(CC)COC(=O)c1ccccc1C(=O)OCC(CC)CCCC` (stereo not drawn), the result was inactive.

With `CCNc1nc(Cl)nc(NC(C)C)n1`, the compound was called inactive.

As to `CCOC(=O)CC(SP(=S)(OC)OC)C(=O)OCC` (stereo not drawn), the result was inactive.

On to `N#Cc1cc(Br)c(O)c(Br)c1`, for which the compound was classed as inactive.

By AC50 is commonly meant the midpoint of the concentration-response curve, whichever way the signal moves. For `COc1ccc(C(c2ccc(OC)cc2)C(Cl)(Cl)Cl)cc1`, the AC50 was 4.64 µM (active) and 5.49 µM (active) and 13.9 µM (active); the outcome was inactive.

With `CO/C=C(/C(=O)OC)c1ccccc1Oc1cc(Oc2ccccc2C#N)ncn1`, the result was inactive.

In the case of `Cc1ccc(-c2c(Cl)nc(C#N)n2S(=O)(=O)N(C)C)cc1`, the result was inactive.

For the compound `CCCCOC(=O)c1ccccc1C(=O)OCCCC`, the compound was called inactive.

`COP(=S)(OC)Oc1nc(Cl)c(Cl)cc1Cl`: the compound was called inactive.

As for `Cc1c(F)c(F)c(COC(=O)C2C(/C=C(\Cl)C(F)(F)F)C2(C)C)c(F)c1F` (stereo not drawn), the compound was classed as inactive.

Turning to `COc1cnc(OC)n2nc(NS(=O)(=O)c3c(OCC(F)F)cccc3C(F)(F)F)nc12`, the compound was called inactive.

`COc1nc(C)nc(NC(=O)NS(=O)(=O)c2ccccc2Cl)n1`: the call was inactive.

With `Cc1cc(Cl)ccc1OCC(=O)O`, the result was inactive.

The next experiment has the same target. The experiment in a line: OT_ER_ERaERa_1440: Odyssey Thera (OT) 24-hour HEK293T Protein-Complementation Assay for Estrogen Receptor-alpha/-alpha Homodimer (AID 2283349).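 Further: hits raise fluorescence above DMSO for agonists and antagonists alike.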 The method, boiled down:
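Cells (HEK293T) carrying the fragment-tagged ERα LBD (aa 310-547) pair are treated with chemical for 24 hours. Nuclear and/or cytoplasmic fluorescence is then quantified on a laser scanning cytometer. Activity is scored as signal gain against DMSO.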
With `CCCCNC(=O)n1c(NC(=O)OC)nc2ccccc21`, the result was inactive.

`OC(c1ccc(Cl)cc1)(c1cncnc1)c1ccccc1Cl` (stereo not drawn): the result was inactive.

On to `CO/C=C(/C(=O)OC)c1ccccc1Oc1cc(Oc2ccccc2C#N)ncn1`, for which the result was inactive.

In the case of `Cc1c(F)c(F)c(COC(=O)C2C(/C=C(\Cl)C(F)(F)F)C2(C)C)c(F)c1F` (stereo not drawn), the call was inactive.

Consider `COc1cnc(OC)n2nc(NS(=O)(=O)c3c(OCC(F)F)cccc3C(F)(F)F)nc12`, for which the compound was classed as inactive.

As for `COc1nc(NC(C)C)nc(NC(C)C)n1`, the compound was called inactive.

In the case of `CCOC(=O)C(Cl)Cc1cc(-n2nc(C)n(C(F)F)c2=O)c(F)cc1Cl` (stereo not drawn), the result was inactive.

Another experiment addresses Bile acid receptor (Homo sapiens) (UniProt Q96RI1). The experiment in a line: NVS_NR_hFXR_Antagonist: NovaScreen (NVS) Nuclear Receptor Binding Assay for human Farnesoid X Receptor Antagonism (FXR) (AID 2283350). The method, boiled down:
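Antagonist-format time-resolved FRET binding assay with extracted human receptor protein, read 1 hour after compound addition. Compounds first screened at 25 uM in duplicate, then actives tested in concentration series, with loss of signal relative to DMSO.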
Regarding `CCCN(CCC)c1c([N+](=O)[O-])cc(S(N)(=O)=O)cc1[N+](=O)[O-]`, the AC50 was 26.4 µM (active) and the compound was classed as inactive.

With `COC(=O)c1ccccc1C(=O)OC`, the compound was classed as inactive.

Regarding `N#Cc1cc(Br)c(O)c(Br)c1`, the call was inactive.

For the compound `COc1ccc(C(c2ccc(OC)cc2)C(Cl)(Cl)Cl)cc1`, the outcome was inactive.

The target in the next experiment is Estrogen receptor (Homo sapiens) (UniProt P03372). As to the kind of experiment: OT_ER_ERaERa_0480: Odyssey Thera (OT) 8-hour HEK293T Protein-Complementation Assay for Estrogen Receptor-alpha/-alpha Homodimer (AID 2283351).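 Further: rise in fluorescence from reassembled reporter fragments on ERα LBD homodimer in nucleus or whole cell.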 In short, it runs like this:
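Cells were treated for 8 hours, then imaged on a laser scanning plate cytometer. Complementation of reporter fragments fused to the human ERα ligand-binding domain (residues 310-547) in HEK293T gave fluorescence, and gain of signal over vehicle was fitted.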
As for `CCCN(CCC)c1c([N+](=O)[O-])cc(S(N)(=O)=O)cc1[N+](=O)[O-]`, the result was inactive.

For the compound `C=CC1(C)OC(=O)N(c2cc(Cl)cc(Cl)c2)C1=O` (stereo not drawn), the call was inactive.

For `CCCCNC(=O)n1c(NC(=O)OC)nc2ccccc21`, the call was inactive.

As for `C=CCC1=C(C)C(OC(=O)C2C(C=C(C)C)C2(C)C)CC1=O` (stereo not drawn), the result was inactive.

With `COC(=O)c1ccccc1C(=O)OC`, the compound was called inactive.

In the case of `OC(c1ccc(Cl)cc1)(c1cncnc1)c1ccccc1Cl` (stereo not drawn), the call was inactive.

As to `CC(Oc1ccc(Cl)cc1Cl)C(=O)O` (stereo not drawn), the outcome was inactive.

Take `CON(C)C(=O)Nc1ccc(Cl)c(Cl)c1`: the outcome was inactive.

In the case of `CCCCNC(=O)OCC#CI`, the result was inactive.

In the case of `N#Cc1nn(-c2c(Cl)cc(C(F)(F)F)cc2Cl)c(N)c1S(=O)C(F)(F)F` (stereo not drawn), the compound was called inactive.

As to `CCCCC(CC)COC(=O)c1ccccc1C(=O)OCC(CC)CCCC` (stereo not drawn), the result was inactive.

Turning to `CCNc1nc(Cl)nc(NC(C)C)n1`, the result was inactive.

As for `CCOC(=O)CC(SP(=S)(OC)OC)C(=O)OCC` (stereo not drawn), the outcome was inactive.

On to `N#Cc1cc(Br)c(O)c(Br)c1`, for which the call was inactive.

With `COc1ccc(C(c2ccc(OC)cc2)C(Cl)(Cl)Cl)cc1`, the AC50 is 13 µM (active) and 12.5 µM (active) and 10.8 µM (active).

`CO/C=C(/C(=O)OC)c1ccccc1Oc1cc(Oc2ccccc2C#N)ncn1`: the outcome was inactive.

Take `Cc1ccc(-c2c(Cl)nc(C#N)n2S(=O)(=O)N(C)C)cc1`: the call was inactive.

Turning to `CCCCOC(=O)c1ccccc1C(=O)OCCCC`, the AC50 is 46.7 µM (active) and 37.4 µM (active) and 35.4 µM (active).

On to `COP(=S)(OC)Oc1nc(Cl)c(Cl)cc1Cl`, for which the result was inactive.

Regarding `Cc1c(F)c(F)c(COC(=O)C2C(/C=C(\Cl)C(F)(F)F)C2(C)C)c(F)c1F` (stereo not drawn), the compound was classed as inactive.

`COc1cnc(OC)n2nc(NS(=O)(=O)c3c(OCC(F)F)cccc3C(F)(F)F)nc12`: the compound was classed as inactive.

Take `CCc1nn(C)c(C(=O)NCc2ccc(C(C)(C)C)cc2)c1Cl`: the result was inactive.

Consider `COc1nc(NC(C)C)nc(NC(C)C)n1`, for which the call was inactive.

For the compound `CCOC(=O)C(Cl)Cc1cc(-n2nc(C)n(C(F)F)c2=O)c(F)cc1Cl` (stereo not drawn), the result was inactive.

Take `Cc1cc(Cl)ccc1OCC(=O)O`: the compound was called inactive.

(Values after PubChem BioAssay (EPA / NIEHS).)
